# In the supplement of paper PMC10338343:
# ± gives the standard deviation.
# Test system: MILI (PIWIL2) piRISC loaded with L1MC piRNA (26 nt)
# Experiment: pre-steady-state target cleavage rate (min^-1); guide: L1MC piRNA 5'p-UAACUAAAUACUAUGCAAGCUGUAGG; MIWI and MILI are mouse PIWI proteins and EfPiwi is from a freshwater sponge; tags in brackets are library labels; higher = faster piRNA-guided slicing of the target
# Procedure, shortened: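 With or without 500 nM GTSF1 partner protein, 1 nM active affinity-purified piRISC carrying one synthetic guide was mixed with 0.1 nM transcribed, DNA-blocked target RNA library in HEPES–potassium acetate buffer at 33 °C for 0–8 or 0–960 min. Uncleaved targets were sequenced and normalised to depth and to weakly complementary targets, three trials were pooled, and k3 was capped at 0.0001 min^-1. The pre-steady-state cleavage rate came from a burst-and-steady-state fit.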
# [1] = auxiliary factor: 500 nM mouse GTSF1
# [2] = auxiliary factor: none (no GTSF1)
Sequence,pre-steady-state target cleavage rate [1],pre-steady-state target cleavage rate [2]
UCCUCCUACACCUUGCAUAGUAUUUAGUAA,0.226 ± 0.037,0.0033 ± 0.0026
UCCUCCUACAGCUUGCAUUGUAUUUACUUA,0.145 ± 0.021,0.00286 ± 0.0022
UCCUGGAUGUCGUUGCAUAGUAAUUUAGUUA,0.0127 ± 0.0059,0.00447 ± 0.0029
UCCUGGUACAGCUUGGAUAGUUUUUAGUUA,0.0597 ± 0.014,0.00594 ± 0.0035
UCCUGGUACAGCUUGCAUAUAUUUAGUUA,0.035 ± 0.011,0.00493 ± 0.0024
UCCUGGAUGUCGUUGCAUAGUAUUUAGUUC [g2:g18:cont:t1C],0.0984 ± 0.01,0.00738 ± 0.0026
UCCUGGAACAGCUUGGAUAGUAUUUUGUUA,0.203 ± 0.034,0.00404 ± 0.0026
UCCUGGAUGUGCAUGCAUUGUAUUUAGUUA,0.0212 ± 0.0051,0.00604 ± 0.0024
UCCUGGAUGAGCUUGCUUAGUAUUUUGUUA,0.138 ± 0.021,0.00587 ± 0.0022
UCCUGGUACAGCUUCGUUAGUAUUUAGUUA,0.128 ± 0.013,0.00406 ± 0.0022
UCCUGGUACAGCUUGCAUACUAAUUAGUUA,0.0462 ± 0.019,0.00356 ± 0.0031
UCCUGGAUGUCGUUGCAUGGUAUUUAGUUA,0.0354 ± 0.01,0.00854 ± 0.0034
UCCUGGAUCAAGCUUGCAUAGUAUUUAGUUA,0.237 ± 0.018,0.0103 ± 0.0028
UCCUGGAUGUCGUUGCAUAGUAUUUAGUGA,0.193 ± 0.034,0.00426 ± 0.0027
UCCUGGAUGUGCUUGGUUAGUAUUUAGUUA,0.0978 ± 0.017,0.01 ± 0.0025
UCCUGCUACAGCUUGCAUAGUCAUUUAGUUA,0.0225 ± 0.0089,0.00473 ± 0.002
UCCUGGUACAGCAACCAUAGUAUUUAGUAA,0.313 ± 0.064,0.00382 ± 0.0021
UCCUGGAUGAGGUUGCUUAGUAUUUAGUUA,0.12 ± 0.01,0.0107 ± 0.0022
UCCUCUCUACAGCUUGCAUAGUAUUUAGUUA,0.28 ± 0.022,0.00895 ± 0.0022
UCCUGGAUGUGCUUGCAUUGUAAUUAGUUA,0.0229 ± 0.0072,0.00338 ± 0.0033

Sequence,pre-steady-state target cleavage rate [1],pre-steady-state target cleavage rate [2]
UCCUGGAUGUCGAUGCAUAGUAUUAUAGUUA,0.123 ± 0.021,0.00538 ± 0.0026
UCCUGGAUGUCGUUGCAUAGUAGUUAGUUA,0.013 ± 0.0052,0.00511 ± 0.0031
UCCUGGUACAGCUUGCUUAGUAUUUAGUUA,0.219 ± 0.024,0.00964 ± 0.0022
UCCUGGAUGUCGAUGCAUAGUUAUUAGUUA,0.00565 ± 0.0033,0.0042 ± 0.0022
UCCUGGAUGUCGUUGCUUAGUUUUUAGUUA,0.00856 ± 0.0044,0.00646 ± 0.0025
UCCUGGAUCAGCUUGCAUAGUAUUUAGUAA,0.24 ± 0.016,0.00751 ± 0.0025
UCCUGGAUGUCCUUGCAUAGGUAUUUAGUUA,0.00785 ± 0.0038,0.00689 ± 0.0025
UCCUGGAACAGCUUGCUUAGUAUUUACUUA,0.187 ± 0.032,0.00316 ± 0.0028
UCCUGGAUCAGCUUGCAUAGUCAUUUAGUUA,0.0161 ± 0.0075,0.00581 ± 0.0023
UCCUGGAUCAGCUUGCUUAGUAUUUUGUUA,0.16 ± 0.015,0.00583 ± 0.0022
UCCUGGAUGAGCAUGGAUAGUAUUUAGUUA,0.189 ± 0.019,0.0105 ± 0.0024
UCCUCCUUCAGCUUGCAUAGUAAUUAGUUA,0.211 ± 0.021,0.00503 ± 0.002
UCCUGGAUCAGCUUGCUUAGUAUUUAGUAA,0.218 ± 0.012,0.00347 ± 0.0021
UCCUGCUACAGGUUGCAUAGUAUUUAGAUA,0.114 ± 0.033,0.00283 ± 0.0027
UCCUGGAUGAGGUUGCAAAGUAUUUAGUUA,0.0323 ± 0.0068,0.00826 ± 0.0022
UCCUGGAUGUCCUAGCAUAGUAUUUAGUUA,0.0817 ± 0.015,0.00379 ± 0.002
UCCUGGAUGAGCUUGCAUAGUAUUGUAGUUA,0.0782 ± 0.024,0.00469 ± 0.003
UCCUGGAACAGCAACCAUAGUAUUUAGUUA,0.152 ± 0.018,0.00431 ± 0.0018
UCCUGGAUCAGUUGCAUAGUAUUUAGUUA,0.257 ± 0.016,0.00796 ± 0.002
UCCUGGUACAGCUUGCAUAGUAUUUAGUGA,0.129 ± 0.021,0.00389 ± 0.0025

Sequence,pre-steady-state target cleavage rate [1],pre-steady-state target cleavage rate [2]
UCCUGGUACAGCUUGCAUAGUGAUUUAGUUA,0.0336 ± 0.01,0.00917 ± 0.0038
UCCUCCUACAGCUUCGAUAGUAUUUAGUUA,0.26 ± 0.017,0.00534 ± 0.0022
UCCUGGAUGUCGAUGCAUAGUAAUUAGUUA,0.0524 ± 0.011,0.00499 ± 0.0021
UCCUGGAUCAGCUUGGAUAGUUUUUAGUUA,0.0521 ± 0.0089,0.00364 ± 0.0024
UCCUGGAACAGCUUGCAUAGUGAUUUAGUUA,0.0178 ± 0.007,0.00499 ± 0.0023
UCCUGGUACAGCUUGCUAUGUAUUUAGUUA,0.0246 ± 0.0085,0.00465 ± 0.0027
UCCUGGAUCAGCUUCCAAAGUAUUUAGUUA,0.0704 ± 0.0082,0.00341 ± 0.0024
UCCUGGAUGUGGUUGCAUAGAAUUUAGUUA,0.0151 ± 0.0063,0.00318 ± 0.0028
UCCUGGUACAGCUUGGAUAGUAUUUUGUUA,0.0944 ± 0.022,0.00486 ± 0.0048
UCCUGCUACACCUUGCUUAGUAUUUAGUUA,0.2 ± 0.017,0.00572 ± 0.0028
UCCUGGAUCAGGAUGCAUAGUAUUUAGUAA,0.128 ± 0.012,0.00364 ± 0.002
UCCUCCUACUGCUUGCAUAGUAUAUAGUUA,0.179 ± 0.021,0.00372 ± 0.0022
UCCUGGAUGUCCUUGGAUAGUAUUUAGUUA,0.153 ± 0.021,0.00762 ± 0.0021
UCCUGGAUGAGCUUGCAUAGGUAUUUAGUUA,0.00411 ± 0.0031,0.00493 ± 0.0023
UCCUGGAUGAGCUUGGAUAGUAUUUAGUAA,0.178 ± 0.027,0.00491 ± 0.0023
UCCUGGAUGUCGAAGCAUAGUAAUUUAGUUA,0.0148 ± 0.0051,0.0059 ± 0.0018
UCCUCCUACAGCUUCCAAAGUAUUUAGUUA,0.13 ± 0.019,0.0037 ± 0.0022
UCCUGGUACACCUUGCAUUGUAUUUAGUUA,0.15 ± 0.041,0.00903 ± 0.0041
UCCUGGAACAGCUACCAUAGUAUUUAGUUA,0.174 ± 0.016,0.00403 ± 0.0022
UCCUGGAUGUCGUGGCAUAGUAUUUAGUUA,0.0441 ± 0.011,0.00558 ± 0.0029
